# Laboratory results taken from PubChem BioAssay.
# Inconclusive results are not listed. Active and inactive are the calls of the source.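 Rule for the calls, unless noted: active = normalized viability below 100% at a tested concentration; inactive = the rest.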
# Experiments:
# [1] = ovarian cancer cell viability with rucaparib, profiling panel, oncology-focused library, rucaparib conditional (AID 1508598); settings: patient-derived ovarian cancer cells, CellTiter-Glo viability, 144 h, stronger effect = lower value
# [2] = growth inhibition of DIPG glioma cells, dose response, cell-based, SU-DIPG-XVII, MIPE5.0, CellTiter-Glo, qHTS (AID 1347060; cut-off not given, nearly all actives have AC50 up to about 26 µM;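 note: cells exposed to compound for 48 hours before viability readout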); settings: SU-DIPG-XVII viability, CellTiter-Glo ATP luminescence
# [3] = growth inhibition of DIPG glioma cells, dose response, cell-based, JHH-DIPG-1, MIPE4.0, CellTiter-Glo, qHTS (AID 1347062; cut-off not given, nearly all actives have AC50 up to about 27 µM;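 note: cells exposed to compound for two days before readout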); settings: JHH-DIPG-1 viability, CellTiter-Glo ATP luminescence
# [4] = viability loss in pontine glioma line – cell-based, SU-DIPG-XXV, MIPE5.0, CellTiter-Glo, qHTS, dose response (AID 1347065; cut-off not given, nearly all actives have AC50 up to about 26 µM;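 note: cells exposed to compound for 48 hours before ATP readout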); settings: CellTiter-Glo ATP luminescence
# [5] = JHH-DIPG-1 glioma cell viability, MIPE5.0 library, CellTiter-Glo luminescence, qHTS (AID 1347067; cut-off not given, nearly all actives have AC50 up to about 26 µM;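 note: cells exposed to compound for 48 hours before readout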); settings: JHH-DIPG-1 glioma viability, CellTiter-Glo ATP luminescence
# [6] = modifiers of HSF1 nuclear foci, imaging, Selleck Cancer Library (AID 1347162; in the data active = plate-normalised HSF1 focus index below about 0.46); settings: human cells, at 10 µM; SSMD: measured here: HSF1 foci SSMD mean; cell count: measured here: cell number; plate-normalised HSF1 focus index: stronger effect = lower value
# [7] = growth inhibition of DIPG glioma cells, dose response, cell-based, SU-DIPG-IV, MIPE4.0, CellTiter-Glo, qHTS (AID 1347063; cut-off not given, nearly all actives have AC50 up to about 30 µM;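 note: compound exposure lasted 48 hours before the viability readout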); settings: SU-DIPG-IV viability, CellTiter-Glo ATP luminescence
# [8] = growth inhibition of DIPG glioma cells, dose response, cell-based, SU-DIPG-XIII, MIPE5.0, CellTiter-Glo, qHTS (AID 1347064; cut-off not given, nearly all actives have AC50 up to about 23 µM;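 note: cells exposed to compound for 48 hours before the viability read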); settings: SU-DIPG-XIII viability, CellTiter-Glo ATP luminescence
# [9] = SU-DIPG-VI glioma cell viability, MIPE4.0 library, CellTiter-Glo luminescence, qHTS (AID 1347066; cut-off not given, nearly all actives have AC50 up to about 30 µM;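 note: cells exposed to compound for 48 hours before readout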); settings: CellTiter-Glo ATP luminescence
# [10] = SU-DIPG-XXV glioma cell viability, MIPE5.0 library, qHTS (AID 1347068; cut-off not given, nearly all actives have IC50 up to about 30 µM;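 for IC50: cells exposed to compound for 48 hours before viability readout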)
# [11] = sensitizers of A549 cells to miR-34 induction, primary screen, imaging, A549 dox-inducible miR-34, nuclei and caspase counts (AID 1347080;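 active = compounds whose cell count with miR-34 switched on is under 0.7 times the count with it off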); settings: A549 miR-34 inducible, Hoechst nuclei count, 48 h
# [12] = survival rescue of mitochondrial mutant cells in low glucose, primary screen, MELAS cybrids, Rieske KO mouse fibroblasts, CellTiter-Glo (AID 1508586;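 active = mean z-score across replicates of 1.96 or higher in either the MELAS or the Rieske mutant cell line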;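 note: z relative to plate mean and SD of compound and empty wells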)
# [13] = at 0.0195 µM, OCI-P5x cells, with rucaparib 20 µM, 100% = cells with rucaparib alone
# [14] = at 0.0195 µM, OCI-P5x cells, without rucaparib
# [15] = at 0.0781 µM, OCI-C5x cells, with rucaparib 10 µM, 100% = cells with rucaparib alone
# [16] = at 0.0781 µM, OCI-C5x cells, without rucaparib
# [17] = at 0.0781 µM, OCI-P5x cells, with rucaparib 20 µM, 100% = cells with rucaparib alone
# [18] = at 0.0781 µM, OCI-P5x cells, without rucaparib
# [19] = at 0.313 µM, OCI-C5x cells, with rucaparib 10 µM, 100% = cells with rucaparib alone
# [20] = at 0.313 µM, OCI-C5x cells, without rucaparib
# [21] = at 0.313 µM, OCI-P5x cells, with rucaparib 20 µM, 100% = cells with rucaparib alone
# [22] = at 0.313 µM, OCI-P5x cells, without rucaparib
# [23] = at 1.25 µM, OCI-C5x cells, with rucaparib 10 µM, 100% = cells with rucaparib alone
# [24] = at 1.25 µM, OCI-C5x cells, without rucaparib
# [25] = at 1.25 µM, OCI-P5x cells, with rucaparib 20 µM, 100% = cells with rucaparib alone
# [26] = at 1.25 µM, OCI-P5x cells, without rucaparib
# [27] = at 5 µM, OCI-C5x cells, with rucaparib 10 µM, 100% = cells with rucaparib alone
# [28] = at 5 µM, OCI-C5x cells, without rucaparib
# [29] = at 5 µM, OCI-P5x cells, with rucaparib 20 µM, 100% = cells with rucaparib alone
# [30] = at 5 µM, OCI-P5x cells, without rucaparib
# [31] = at 0.000305 µM, OCI-C5x cells, with rucaparib 10 µM, 100% = cells with rucaparib alone
# [32] = at 0.000305 µM, OCI-C5x cells, without rucaparib
# [33] = at 0.000305 µM, OCI-P5x cells, with rucaparib 20 µM, 100% = cells with rucaparib alone
# [34] = at 0.000305 µM, OCI-P5x cells, without rucaparib
# [35] = at 0.00122 µM, OCI-C5x cells, with rucaparib 10 µM, 100% = cells with rucaparib alone
# [36] = at 0.00122 µM, OCI-C5x cells, without rucaparib
# [37] = at 0.00122 µM, OCI-P5x cells, with rucaparib 20 µM, 100% = cells with rucaparib alone
# [38] = at 0.00122 µM, OCI-P5x cells, without rucaparib
# [39] = at 0.00488 µM, OCI-C5x cells, with rucaparib 10 µM, 100% = cells with rucaparib alone
# [40] = at 0.00488 µM, OCI-C5x cells, without rucaparib
# [41] = at 0.00488 µM, OCI-P5x cells, with rucaparib 20 µM, 100% = cells with rucaparib alone
# [42] = at 0.00488 µM, OCI-P5x cells, without rucaparib
# [43] = at 0.0195 µM, OCI-C5x cells, with rucaparib 10 µM, 100% = cells with rucaparib alone
# [44] = at 0.0195 µM, OCI-C5x cells, without rucaparib
# [45] = stronger effect = lower value, cell number ratio, induced over uninduced
# [46] = measured here: relative caspase fold change +Dox/-Dox
# [47] = measured here: total cells with miR-34 induction, stronger effect = lower value
# [48] = measured here: total cells without miR-34 induction
# [49] = MELAS cybrid survival, CellTiter-Glo 48 h, stronger effect = higher value
# [50] = Rieske KO mouse fibroblast survival, CellTiter-Glo 72 h
compound,measurement,setting,value
O=C(Nc1ccccc1-c1cn2c(CN3CCNCC3)csc2n1)c1cnc2ccccc2n1,viability,[1]; [13],111% (inactive)
same,viability,[1]; [14],114% (inactive)
same,viability,[1]; [15],113% (inactive)
same,viability,[1]; [16],110% (inactive)
same,viability,[1]; [17],110% (inactive)
same,viability,[1]; [18],110% (inactive)
same,viability,[1]; [19],110% (inactive)
same,viability,[1]; [20],108% (inactive)
same,viability,[1]; [21],113% (inactive)
same,viability,[1]; [22],107% (inactive)
same,viability,[1]; [23],131% (inactive)
same,viability,[1]; [24],120% (inactive)
same,viability,[1]; [25],68.8% (active)
same,viability,[1]; [26],89.6% (active)
same,viability,[1]; [27],1.3% (active)
same,viability,[1]; [28],1.45% (active)
same,viability,[1]; [29],0.727% (active)
same,viability,[1]; [30],0.751% (active)
Cc1cnc(NC(=O)Nc2cc(Br)c(C)cc2OC[C@@H]2CNCCO2)cn1,AC50,[2],8.33 µM (active)
same,AC50,[3],1.18 µM (active)
same,AC50,[4],8.33 µM (active)
same,AC50,[5],20.9 µM (active)
same,SSMD,[6],3.14
same,cell count,[6],6470
same,plate-normalised HSF1 focus index,[6],1.16 (inactive)
same,viability,[1]; [31],111% (inactive)
same,viability,[1]; [32],118% (inactive)
same,viability,[1]; [33],65.9% (active)
same,viability,[1]; [34],19.8% (active)
same,viability,[1]; [35],84.2% (active)
same,viability,[1]; [36],88.9% (active)
same,viability,[1]; [37],47.7% (active)
same,viability,[1]; [38],17.5% (active)
same,viability,[1]; [39],103% (inactive)
same,viability,[1]; [40],121% (inactive)
same,viability,[1]; [41],114% (inactive)
same,viability,[1]; [42],109% (inactive)
same,viability,[1]; [43],109% (inactive)
same,viability,[1]; [44],113% (inactive)
same,viability,[1]; [13],107% (inactive)
same,viability,[1]; [14],104% (inactive)
same,viability,[1]; [15],102% (inactive)
same,viability,[1]; [16],117% (inactive)
same,viability,[1]; [17],92.1% (active)
same,viability,[1]; [18],105% (inactive)
same,viability,[1]; [19],96% (active)
same,viability,[1]; [20],98% (active)
same,viability,[1]; [21],73.6% (active)
same,viability,[1]; [22],94.9% (active)
same,viability,[1]; [23],60.4% (active)
same,viability,[1]; [24],71.2% (active)
same,viability,[1]; [25],43% (active)
same,viability,[1]; [26],85.9% (active)
same,viability,[1]; [27],3.26% (active)
same,viability,[1]; [28],46.4% (active)
same,viability,[1]; [29],0.466% (active)
same,viability,[1]; [30],7.42% (active)
Cc1cc(Nc2cc(CN3CCOCC3)c3nc(C)c(Cc4ccc(Cl)cc4F)n3n2)n[nH]1,AC50,[2],1.32 µM (active)
same,AC50,[7],11.8 µM (active)
same,AC50,[8],10.5 µM (active)
same,AC50,[4],1.18 µM (active)
same,AC50,[9],23.5 µM (active)
same,AC50,[5],3.32 µM (active)
same,IC50,[10],8.33 µM (active)
same,fold change,[11]; [45],1.46 (inactive)
same,fold change,[11]; [46],0.647
same,cell count,[11]; [47],1440
same,cell count,[11]; [48],982
same,z-score,[12]; [49],-0.366 (inactive)
same,z-score,[12]; [50],-1.27
COc1cccc2cc(-c3nc(C4CCC(C(=O)O)CC4)n4ncnc(N)c34)[nH]c12 (stereo not drawn),AC50,[2],5.9 µM (active)
same,AC50,[7],0.166 µM (active)
same,AC50,[8],3.72 µM (active)
same,AC50,[4],2.63 µM (active)
same,AC50,[5],1.18 µM (active)
same,outcome,[10],inactive
same,fold change,[11]; [45],0.965 (inactive)
same,fold change,[11]; [46],0.637
same,cell count,[11]; [47],3250
same,cell count,[11]; [48],3360
same,z-score,[12]; [49],4.23 (active)
same,z-score,[12]; [50],-0.621
COc1ccc(-c2ccc3c(N4CCOCC4)nc(N4C[C@@H](C)O[C@@H](C)C4)nc3n2)cc1CO,AC50,[2],3.72 µM (active)
same,AC50,[7],0.332 µM (active)
same,AC50,[8],4.17 µM (active)
same,AC50,[4],1.05 µM (active)
same,outcome,[9],inactive
same,AC50,[5],1.05 µM (active)
same,SSMD,[6],-1.75
same,cell count,[6],6570
same,plate-normalised HSF1 focus index,[6],0.909 (inactive)
same,viability,[1]; [31],118% (inactive)
same,viability,[1]; [32],122% (inactive)
same,viability,[1]; [33],105% (inactive)
same,viability,[1]; [34],112% (inactive)
same,viability,[1]; [35],113% (inactive)
same,viability,[1]; [36],119% (inactive)
same,viability,[1]; [37],109% (inactive)
same,viability,[1]; [38],108% (inactive)
same,viability,[1]; [39],112% (inactive)
same,viability,[1]; [40],120% (inactive)
same,viability,[1]; [41],104% (inactive)
same,viability,[1]; [42],107% (inactive)
same,viability,[1]; [43],120% (inactive)
same,viability,[1]; [44],117% (inactive)
same,viability,[1]; [13],103% (inactive)
same,viability,[1]; [14],104% (inactive)
same,viability,[1]; [15],122% (inactive)
same,viability,[1]; [16],125% (inactive)
same,viability,[1]; [17],100% (inactive)
same,viability,[1]; [18],109% (inactive)
same,viability,[1]; [19],121% (inactive)
same,viability,[1]; [20],127% (inactive)
same,viability,[1]; [21],95.5% (active)
same,viability,[1]; [22],106% (inactive)
same,viability,[1]; [23],120% (inactive)
same,viability,[1]; [24],124% (inactive)
same,viability,[1]; [25],78.8% (active)
same,viability,[1]; [26],91.3% (active)
same,viability,[1]; [27],133% (inactive)
same,viability,[1]; [28],106% (inactive)
same,viability,[1]; [29],48% (active)
same,viability,[1]; [30],99.4% (active)
